Results filed as inconclusive are left out. A call without a number means that no potency is given here. Values without a mark were called inactive. Active and inactive are the calls of the source. The call rests on the fitted dose curve; in most records, active means well fitted curve in the direction sought with a large enough effect; inconclusive means small, poorly fitted or top-dose-only effect, or another doubt; inactive means no such curve, though single readings can be large; an effect the other way counts as inactive or inconclusive.
Tests used:
NIH3T3 = assay: qHTS assay to identify novel small-molecules to repurpose for Merkel cell carcinoma treatment (AID 1296009); details: MCC and control cell lines, CellTiter-Glo viability, 72 h; series mostly up to 44.8 µM; further: nearly all actives have a fitted effect of over 60% in size; further: potency means the concentration at half of the fitted maximal effect
Summary of the method: (§1)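 Dose-response viability screen; 72 hr exposure at 37 degree celsius; CellTiter-Glo added, 10 min room temperature, luminescence read; RLUs scaled between no-cell and DMSO wells.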

C33A = assay: Primary qHTS to identify gynecologic anti-cancer compounds using libraries of approved drugs and bioactive compounds (AID 1345084); details: Gynecologic cancer cell panel viability, ATPlite luminescence, 48 h; series mostly up to 57.5 µM; further: nearly all actives have a fitted effect of over 55% in size
Summary of the method: (§2)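 Cells, 1,000 per well, were allowed to settle for 16 h at 37 C before compound addition. Five concentrations were tested for 48 h, and viability was read by ATPlite luminescence after 15 min at room temperature.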

CAOV3 = assay: as above; details: Gynecologic cancer cell panel viability, ATPlite luminescence, 48 h; series mostly up to 57.5 µM
Summary of the method: as §2

CASKI = assay: as above; details: Gynecologic cancer cell panel viability, ATPlite luminescence, 48 h; series mostly up to 57.5 µM
Summary of the method: as §2

Es-2 = assay: as above; details: Gynecologic cancer cell panel viability, ATPlite luminescence, 48 h; series mostly up to 57.5 µM
Summary of the method: as §2

HeLa = assay: as above; details: Gynecologic cancer cell panel viability, ATPlite luminescence, 48 h; series mostly up to 57.5 µM
Summary of the method: as §2

Hek293T = assay: as above; details: Gynecologic cancer cell panel viability, ATPlite luminescence, 48 h, control line for the selectivity index; series mostly up to 57.5 µM
Summary of the method: as §2

JEG-3 = assay: as above; details: Gynecologic cancer cell panel viability, ATPlite luminescence, 48 h; series mostly up to 57.5 µM
Summary of the method: as §2

OV90 = assay: as above; details: Gynecologic cancer cell panel viability, ATPlite luminescence, 48 h; series mostly up to 57.5 µM
Summary of the method: as §2

PA-1 = assay: as above; details: Gynecologic cancer cell panel viability, ATPlite luminescence, 48 h; series mostly up to 57.5 µM
Summary of the method: as §2

SKOV3 = assay: as above; details: Gynecologic cancer cell panel viability, ATPlite luminescence, 48 h; series mostly up to 57.5 µM
Summary of the method: as §2

Tov-21-G = assay: as above; details: Gynecologic cancer cell panel viability, ATPlite luminescence, 48 h; series mostly up to 57.5 µM
Summary of the method: as §2

Tov112D = assay: as above; details: Gynecologic cancer cell panel viability, ATPlite luminescence, 48 h; series mostly up to 57.5 µM
Summary of the method: as §2

MKL-2 = assay: qHTS assay to identify novel small-molecules to repurpose for Merkel cell carcinoma treatment (AID 1296009); details: MCC and control cell lines, CellTiter-Glo viability, 72 h; further: nearly all actives have a fitted effect of over 60% in size; further: potency means the concentration at half of the fitted maximal effect
Summary of the method: as §1

astro = assay: Drug repurposing screens with cells derived from glioblastoma tumor samples (AID 1345199); details: viability, ATP luminescence, 48 h; series mostly up to 45.9 µM; further: potency means the concentration at half of the fitted maximal effect; nearly all actives have a fitted effect of over 40% in size
Summary of the method: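 Primary testing used CD133+ neurospheres from four GBM patients, seven concentrations, 48 h exposure and ATP-based viability; confirmation added three slower-growing patient lines.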

Compound	Potency (NIH3T3)	Potency (C33A)	Potency (CAOV3)	Potency (CASKI)	Potency (Es-2)	Potency (HeLa)	Potency (Hek293T)	Potency (JEG-3)	Potency (OV90)	Potency (PA-1)	Potency (SKOV3)	Potency (Tov-21-G)	Potency (Tov112D)	Potency (MKL-2)	Potency (astro)
CO[C@H]1O[C@@H]2O[C@@]3(C)CCC4[C@H](C)CCC([C@H]1C)[C@]42OO3 (some centres not stated)	inactive	inactive	inactive	inactive	inactive	inactive	inactive	inactive	inactive	inactive	inactive	inactive	inactive	–	–
CCOC(=O)N1CCC(N2CCC[C@@H](NC(=O)c3ccccc3C)C2)CC1	inactive	inactive	inactive	inactive	inactive	inactive	inactive	inactive	inactive	inactive	inactive	inactive	inactive	–	–
CCN1CCC[C@@H]1CNC(=O)c1ccc2c(c1)NC(=O)c1cccc(C)c1S2	inactive	inactive	inactive	inactive	inactive	inactive	inactive	inactive	inactive	inactive	inactive	inactive	inactive	–	–
O=C(/C=C/c1ccccc1O)O[C@@H]1O[C@H](CO)[C@@H](O)[C@H](O)[C@H]1O	inactive	inactive	inactive	inactive	inactive	inactive	inactive	inactive	inactive	inactive	inactive	inactive	inactive	–	–
CCCCOC(=O)NS(=O)(=O)c1sc(CC(C)C)cc1-c1ccc(Cn2ccnc2)cc1	inactive	inactive	inactive	inactive	inactive	inactive	inactive	inactive	inactive	inactive	inactive	inactive	inactive	–	–
CC(C)c1c(O)ccc2c1CC[C@H]1C(C)(C)CCC[C@]21C	inactive	inactive	inactive	inactive	inactive	inactive	inactive	inactive	inactive	inactive	inactive	inactive	inactive	–	–
O=C([C@@H](Cc1cccc(C(F)(F)F)c1)NS(=O)(=O)c1cc(F)c2c(c1)CCNC2)N1CCCC1	inactive	inactive	inactive	inactive	inactive	inactive	inactive	inactive	inactive	inactive	inactive	inactive	inactive	–	–
O=c1[nH]c2ccccc2n1CCN1CCN(c2cccc(C(F)(F)F)c2)CC1	inactive	inactive	inactive	inactive	inactive	inactive	inactive	inactive	inactive	inactive	inactive	inactive	inactive	–	–
O=C(NCC1CCN(Cc2cccc(Cl)c2)CC1)[C@@H]1CCCN(c2ncnc3c2nc2n3CCCC2)C1	inactive	inactive	inactive	inactive	inactive	inactive	inactive	inactive	inactive	inactive	inactive	inactive	inactive	–	–
Cc1nnc(-c2ccc(-c3ccc(C(=O)Nc4ccc(O)c(N5CCN(C)CC5)c4)cc3)c(C)c2)o1	inactive	inactive	inactive	inactive	inactive	inactive	inactive	inactive	inactive	inactive	inactive	inactive	inactive	–	–
C/C=C/C=C/C(=O)O[C@@H]1C=C2COC(=O)[C@]2(O)[C@@]2(C)CCCC(C)(C)[C@H]12	inactive	inactive	inactive	inactive	inactive	inactive	inactive	inactive	inactive	inactive	inactive	inactive	inactive	–	–
Oc1cccc(-c2c3nc(c(-c4cccc(O)c4)c4ccc([nH]4)c(-c4cccc(O)c4)c4nc(c(-c5cccc(O)c5)c5ccc2[nH]5)CC4)C=C3)c1	–	–	inactive	inactive	–	–	–	inactive	–	–	inactive	–	inactive	13.3 µM (active)	25.1 µM (active)
CC#CCn1c(N2CCCC(N)C2)nc2c1c(=O)n(Cc1nc(C)c3ccccc3n1)c(=O)n2C (configuration not stated)	inactive	inactive	inactive	inactive	inactive	inactive	inactive	inactive	inactive	inactive	inactive	inactive	inactive	–	–
CCOc1ccc(CCNC(=O)c2cc3sc(Cl)cc3n2C)cc1OCC	inactive	inactive	inactive	inactive	inactive	inactive	inactive	inactive	inactive	inactive	inactive	inactive	inactive	–	–
CC(=O)OCC(=O)[C@@]12O[C@@H]1C[C@H]1[C@@H]3CC=C4C[C@@H](O)CC[C@]4(C)[C@H]3CC[C@@]12C	inactive	inactive	inactive	inactive	inactive	inactive	inactive	inactive	inactive	inactive	inactive	inactive	inactive	–	–
CC1(C)C2CCC(CO[C@@H]3O[C@H](CO[C@@H]4OC[C@](O)(CO)[C@H]4O)[C@@H](O)[C@H](O)[C@H]3O)C1C2 (some centres not stated)	inactive	inactive	inactive	inactive	inactive	inactive	inactive	inactive	inactive	inactive	inactive	inactive	inactive	–	–
